Source: PubChem BioAssay
PLK1 PBD block: PLK1 (human) polo-box domain binding inhibition; 360,000 tested, 2.8% active; P53350; Potency, µM, hits mostly inhibitors; Plk1 PBD binding of FITC phosphopeptide, fluorescence polarization; AID 720504; further: series mostly up to about 57 µM; nearly all actives have a fitted effect of over 65% in size
Target sequence (P53350 whole entry, looked up, the tested form may be a part): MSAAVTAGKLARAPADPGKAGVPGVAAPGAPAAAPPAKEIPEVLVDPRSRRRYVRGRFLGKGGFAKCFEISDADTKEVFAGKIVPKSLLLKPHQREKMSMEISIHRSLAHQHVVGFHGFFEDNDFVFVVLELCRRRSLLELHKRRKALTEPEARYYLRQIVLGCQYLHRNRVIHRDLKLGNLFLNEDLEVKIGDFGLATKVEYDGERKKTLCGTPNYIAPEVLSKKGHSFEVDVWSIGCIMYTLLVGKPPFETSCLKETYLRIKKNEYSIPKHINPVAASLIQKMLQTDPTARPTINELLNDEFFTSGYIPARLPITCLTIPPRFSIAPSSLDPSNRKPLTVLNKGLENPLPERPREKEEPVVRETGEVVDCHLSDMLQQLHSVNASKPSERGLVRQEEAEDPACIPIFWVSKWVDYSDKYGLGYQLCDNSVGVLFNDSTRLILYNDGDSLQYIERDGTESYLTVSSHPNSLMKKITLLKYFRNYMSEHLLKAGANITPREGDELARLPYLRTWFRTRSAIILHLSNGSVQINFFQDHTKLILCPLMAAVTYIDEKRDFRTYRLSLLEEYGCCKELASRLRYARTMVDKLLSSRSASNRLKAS
BAZ2B inh: inhibitors of human BAZ2B bromodomain. 360,000 tested, 4.4% active. Q9UIF8. Potency, µM (series often up to 114 µM), actives largely listed as inhibitors. AID 504333. AlphaScreen BAZ2B-H3K14Ac peptide displacement; further: nearly all actives have a fitted effect of over 60% in size
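In this displacement format the biotinylated H3(5-23) peptide acetylated at Lys14 serves as ligand at 50 nM, with BAZ2B at 50 nM in PBS pH 7.4 containing 0.01% Tween-20. Donor and acceptor beads are 10 ug/mL final.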
G9a block: G9a (human) methyltransferase inhibition; Q96KQ7; G9a H3K9 monomethylation, AlphaScreen, 2 h; Potency, µM (titrated, usually from 102 µM), actives largely listed as inhibitors; 350,000 tested, 8.8% active; AID 504332; further: nearly all actives have a fitted effect of over 75% in size
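AlphaScreen read-out: biotin-H3K9 peptide (500 nM) methylation by 20 nM enzyme with 20 uM SAM, 2 h at room temperature after 15 min compound preincubation; anti-monomethyl H3K9 antibody plus donor/acceptor beads, 10 min dark.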
PI5P4K alpha inh: blocks human PI5P4K alpha kinase activity. P48426. PI5P4Kalpha enzyme, ADP-Glo luminescence, 60 min; hits give low values. max response, %. 330,000 tested, 1.2% active. AID 652105; active means max response of -50% or lower; inconclusive means between -30% and -50%; inactive means -30% or higher; further: value at the top dose of about 77 µM
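Compounds were pin-transferred onto PI5P4Kalpha and substrate in HEPES pH 7.4 buffer with EGTA, CHAPS and 5% DMSO. ATP (5 microM final) started the reaction, which ran 60 minutes at room temperature before ADP-Glo detection.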
HP1b binding inh: blocks HP1-beta chromodomain binding to methylated histone tails; P83916; AID 540317; 390,000 tested, 0.56% active; Potency, µM (series often up to 114 µM), actives largely listed as inhibitors; AlphaScreen HP1-beta / biotin-H3K9me3 peptide binding; further: nearly all actives have a fitted effect of over 70% in size
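HP1-beta protein (50 nM final) preincubated 30 min at room temperature with biotinylated H3(1-18)K9me3 peptide (50 nM) in PBS pH 7.4, 0.01% Tween-20, then compound added for 30 min. AlphaScreen streptavidin donor/nickel chelate acceptor beads (10 ug/mL final), 30 min dark, luminescence read.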
JMJD2A Tudor inh: blocks the human JMJD2A Tudor domain. O75164. AlphaScreen JMJD2A-Tudor / H3K4me3 peptide binding. Potency, µM (top dose mostly 114 µM), hits mostly inhibitors. 390,000 tested, 4.4% active; further: nearly all actives have a fitted effect of over 50% in size
ADP-Glo counter: interferes with ADP-Glo detection without enzyme present; shares compounds with PI5P4K alpha inh; ADP-Glo detection counter-screen, luciferase luminescence, no enzyme; Potency, µM (titrated, usually from 76.9 µM), actives largely listed as inhibitors; 1,100 tested, under 10 active; AID 743285
Hits are given with their value; [ ] = dose if it differs, or a comment. Sampled rows, rich in hits. Any-hit rate of the full collection: about 12%. Unless noted, the call rests on the fitted dose curve; in most records, active means well fitted curve in the direction sought with a large enough effect; inconclusive means small, poorly fitted or top-dose-only effect, or another doubt; inactive means no such curve, though single readings can be large; an effect the other way counts as inactive or inconclusive.

Results for Cc1cc(NC(=O)CCCn2cc([N+](=O)[O-])cn2)n(Cc2ccc(F)cc2)n1 ?
PLK1 PBD block: inactive; BAZ2B inh: inactive; G9a block: inactive; PI5P4K alpha inh: -68; HP1b binding inh: inactive; JMJD2A Tudor inh: inactive; ADP-Glo counter: inactive

How did CC(C)COC(=O)N(C)C[C@H]1OCc2cnnn2CCCC(=O)N([C@H](C)CO)C[C@H]1C do in these assays?
PLK1 PBD block: inactive; PI5P4K alpha inh: inactive

How did O=C(Nc1ccccn1)C12CC3CC(C1)CC(C(=O)Nc1ccccn1)(C3)C2 do in these assays?
PLK1 PBD block: inactive; BAZ2B inh: inconclusive; G9a block: inactive; PI5P4K alpha inh: inactive; HP1b binding inh: inactive; JMJD2A Tudor inh: inactive

What do the screens show for `COc1ccc(/C(O)=C2/C(=O)C(=O)N(c3ccccn3)C2c2ccc(OC)cc2)cc1` (configuration not stated)?
PLK1 PBD block: inactive; BAZ2B inh: inactive; G9a block: inconclusive; PI5P4K alpha inh: inactive; HP1b binding inh: inactive; JMJD2A Tudor inh: inactive

How did O=C(NCc1ccccc1)C(c1ccc(-c2ccccc2)cc1)n1c(=O)c(-c2ccco2)nc2ccccc21 (configuration not stated) do in these assays?
PLK1 PBD block: inconclusive; PI5P4K alpha inh: -73; ADP-Glo counter: inactive

What do the screens show for `O=C(Nc1cccc(S(=O)(=O)NC2=NCCCCC2)c1)c1cc(-c2ccco2)nc2ccccc12`?
PLK1 PBD block: inactive; BAZ2B inh: inconclusive; G9a block: inconclusive; PI5P4K alpha inh: -73; HP1b binding inh: inconclusive; JMJD2A Tudor inh: inactive; ADP-Glo counter: inactive

How did Cc1ccc(NC(=O)CCc2c[nH]c3ccccc23)nc1 do in these assays?
PLK1 PBD block: inactive; BAZ2B inh: inconclusive; G9a block: inactive; PI5P4K alpha inh: inactive; HP1b binding inh: inactive; JMJD2A Tudor inh: inconclusive

What do the screens show for `O=C(CCC(=O)N1CCN(c2ccccn2)CC1)c1ccc(Cl)s1`?
PLK1 PBD block: inactive; BAZ2B inh: inactive; G9a block: inactive[2.33 µM]; PI5P4K alpha inh: -55; HP1b binding inh: inactive; JMJD2A Tudor inh: inactive; ADP-Glo counter: inactive

How did CCc1ccc(CNC(=O)c2ccc3c(c2)nc2n3CCCCC2)cc1 do in these assays?
BAZ2B inh: inactive; G9a block: inactive; HP1b binding inh: inactive; JMJD2A Tudor inh: inactive

What do the screens show for `COc1ccccc1C(=O)N(C)c1nnc(-c2ccccc2)s1`?
PLK1 PBD block: inactive; BAZ2B inh: inactive; PI5P4K alpha inh: inactive; HP1b binding inh: inactive; JMJD2A Tudor inh: inactive

Results for Cc1ccc(/C=N/NC(=O)Cn2cnc3ccccc32)o1 ?
PLK1 PBD block: inactive; BAZ2B inh: inactive; PI5P4K alpha inh: inactive; HP1b binding inh: inactive; JMJD2A Tudor inh: inactive

What do the screens show for `Cc1cccc(S(=O)(=O)NC(=O)C2(C)CCN2C(=O)Cc2cc(F)ccc2F)c1` (configuration not stated)?
PLK1 PBD block: inactive; PI5P4K alpha inh: -73; ADP-Glo counter: inactive

What do the screens show for `COC(=O)C1=C[C@@H](C(=O)OC)C2C3=C(C(=O)[C@]2(C)NC(=O)c2ccccc2)[C@H](C)n2c(=O)n(-c4ccccc4)c(=O)n2[C@@H]3C1` (some centres not stated)?
HP1b binding inh: inactive; JMJD2A Tudor inh: inactive

What do the screens show for `Cc1nnc(SCC(=O)Nc2sc3c(c2C(N)=O)CCC(C)C3)[nH]c1=O` (configuration not stated)?
PLK1 PBD block: inconclusive; BAZ2B inh: inactive; G9a block: inactive; PI5P4K alpha inh: -54; HP1b binding inh: inactive; JMJD2A Tudor inh: inconclusive; ADP-Glo counter: inactive

Results for Cc1cc(C)c2nc(-c3ccccn3)cc(C(=O)Nc3ccc(S(=O)(=O)Nc4onc(C)c4C)cc3)c2c1 ?
PLK1 PBD block: 6.7µM; BAZ2B inh: 35µM; G9a block: 13µM; PI5P4K alpha inh: -66; HP1b binding inh: 50µM; JMJD2A Tudor inh: 56µM; ADP-Glo counter: inactive

How did CC(C)(C)NC(=O)[C@H]1CN(Cc2cccnc2)CCN1C[C@@H](O)C[C@@H](Cc1ccccc1)C(=O)N[C@H]1c2ccccc2C[C@H]1O do in these assays?
G9a block: inactive
